Reference: PubChem BioAssay AID1159580 (chemical genetic matrix, 2015)
Values joined by “and” are separate entries in the source; they are usually repeats but may differ in a detail not shown here. Identical values can stand only once. Screen size: about 5,500 compounds; about 2,000 (36%) were called active. About 18% were inconclusive and are not listed. Cut-off read from the data, not from the text of the source: active = normalized growth mostly below about 0.91 (no sharp cut-off); inconclusive = no clear call, values can overlap the other calls; inactive = mostly above about 0.92. The list shows a part of the results. Where a SMILES comes first, the peptide text is derived from it. Side-chain parts run from the residue outwards. [ ]: non-standard residue; d: D form. The star is where a group is joined. X1 = CCC(C)C(N)C1=NC(C(=O)*)CS1; Orn = NCCC[CH](N)C(=O)O

Experiment: chemical genetic growth profiling, strain panel (AID 1159580);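 note: tested at 20 µM; growth read once vehicle control cultures reached saturation at 30 °C; 1 = growth at the plate median or of vehicle wells; lower values mean less growth of the strain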
Conditions: S. cerevisiae deletion strains, growth OD

Measured: normalized growth

CCC(C)C(N)C1=NC(C(=O)NC(CC(C)C)C(=O)NC(CCC(=O)O)C(=O)NC(C(=O)NCCCCC2NC(=O)C(CC(N)=O)NC(=O)C(CC(=O)O)NC(=O)C(Cc3cnc[nH]3)NC(=O)C(Cc3ccccc3)NC(=O)C(C(C)CC)NC(=O)C(CCCN)NC2=O)C(C)CC)CS1 (stereo not drawn) (cyclo(DNK([Ile-Glu-Leu-X1])[Orn]IFH); configuration not given here)
inactive: locus YAL013W, strain DEP1, active compounds read low 1.01 | locus YAL021C, strain ccr4, active compounds read low 0.992 | locus YAL026C, strain drs2, active compounds read low 0.929 | locus YAL030W, strain snc1, active compounds read low 0.997 | locus YBL061C, strain skt5, active compounds read low 1 | locus YBR009C, strain hhf1, active compounds read low 0.952 | locus YBR021W, strain FUR4, active compounds read low 1.01 | locus YBR023C, strain chs3, active compounds read low 1.02 | locus YBR171W, strain sec66, active compounds read low 1 | locus YBR229C, strain ROT2, active compounds read low 0.991 | locus YBR231C, strain swc5, active compounds read low 0.999 | locus YBR279W, strain paf1, active compounds read low 1.01 | locus YCL011C, strain gbp2, active compounds read low 0.968 | locus YCL016C, strain dcc1, active compounds read low 0.981 | locus YCL029C, strain bik1, active compounds read low 1.01 | locus YCL061C, strain MRC1, active compounds read low 0.993 | locus YCL069W, strain vba3, active compounds read low 1 | locus YCR088W, strain abp1, active compounds read low 1.01 | locus YDL005C, strain med2, active compounds read low 0.999 | locus YDL035C, strain GPR1, active compounds read low 0.998 | locus YDL040C, strain nat1, active compounds read low 1.01 | locus YDL074C, strain BRE1, active compounds read low 1.04 | locus YDL101C, strain DUN1, active compounds read low 1 | locus YDL185W, strain tfp1, active compounds read low 1.04 | locus YDL192W, strain arf1, active compounds read low 1 | locus YDR001C, strain nth1, active compounds read low 0.987 | locus YDR069C, strain doa4, active compounds read low 1.02 | locus YDR101C, strain arx1, active compounds read low 1.02 | locus YDR137W, strain rgp1, active compounds read low 0.992 | locus YDR150W, strain NUM1, active compounds read low 1 | locus YDR159W, strain sac3, active compounds read low 0.996 | locus YDR162C, strain NBP2, active compounds read low 0.976 | locus YDR195W, strain ref2 0.976 | locus YDR297W, strain sur2, active compounds read low 1.01 | locus YDR318W, strain mcm21, active compounds read low 0.989 | locus YDR334W, strain swr1, active compounds read low 1.01 | locus YDR335W, strain msn5, active compounds read low 1.01 | locus YDR388W, active compounds read low 1.01 | locus YDR392W, strain spt3, active compounds read low 0.94 | locus YDR502C, strain sam2, active compounds read low 1.01 | locus YEL003W, strain gim4, active compounds read low 1.01 | locus YEL037C, strain rad23, active compounds read low 1.01 | locus YEL061C, strain CIN8 (second series), active compounds read low 1.01 | locus YEL061C, strain CIN8, active compounds read low 0.998 | locus YER015W, strain faa2, active compounds read low 1.01 | locus YER016W, strain bim1, active compounds read low 1 | locus YER110C, active compounds read low 1 | locus YER111C, strain swi4, active compounds read low 1.01 | locus YER155C, strain BEM2 (second series), active compounds read low 1.01 | locus YER155C, strain BEM2, active compounds read low 0.992 | locus YER167W, strain BCK2, active compounds read low 1.01 | locus YFR010W, strain ubp6, active compounds read low 1.03 | locus YGL078C, strain dbp3, active compounds read low 1.01 | locus YGL086W, strain mad1, active compounds read low 1.05 | locus YGL167C, strain pmr1, active compounds read low 1.02 | locus YGL173C, strain kem1, active compounds read low 1 | locus YGL227W, strain vid30, active compounds read low 1 | locus YGL240W, strain doc1, active compounds read low 1.03 | locus YGL248W, strain PDE1, active compounds read low 1 | locus YGL253W, strain hxk2, active compounds read low 0.993 | locus YGR135W, strain pre9, active compounds read low 1.01 | locus YGR252W, strain gcn5, active compounds read low 0.924 | locus YHR013C, strain ard1, active compounds read low 0.991 | locus YHR027C, strain rpn1, active compounds read low 1.01 | locus YHR030C, strain SLT2, active compounds read low 1 and 1.02 | locus YHR079C, strain IRE1 (second series), active compounds read low 1 | locus YHR079C, strain IRE1, active compounds read low 1.05 | locus YHR094C, strain hxt1, active compounds read low 0.993 | locus YHR129C, strain ARP1, active compounds read low 0.994 | locus YHR142W, strain chs7, active compounds read low 1.04 | locus YHR200W, strain rpn10, active compounds read low 0.984 | locus YIL066C, strain RNR3, active compounds read low 1 | locus YIL073C, strain SPO22, active compounds read low 1.19 | locus YIL125W, strain kgd1, active compounds read low 1.01 | locus YIR030C, strain dcg1, active compounds read low 0.993 | locus YJL092W, strain hpr5, active compounds read low 1 | locus YJL095W, strain BCK1 (second series), active compounds read low 1.01 | locus YJL095W, strain BCK1, active compounds read low 0.999 and 1.04 | locus YJL115W, strain asf1, active compounds read low 0.989 | locus YJL129C, strain trk1, active compounds read low 1.02 | locus YJL134W, strain LCB3, active compounds read low 1 | locus YJL154C, strain vps35, active compounds read low 1 | locus YJL164C, strain tpk1, active compounds read low 0.972 | locus YJL166W, strain qcr8, active compounds read low 1.01 | locus YJL168C, strain set2, active compounds read low 1.01 | locus YJL187C, strain SWE1 (second series), active compounds read low 0.997 | locus YJL187C, strain SWE1, active compounds read low 1 | locus YJR043C, strain POL32, active compounds read low 0.996 | locus YJR066W, strain TOR1, active compounds read low 0.969
